Screening data (PubChem)
A selection: hits, their analogues and other compounds. The true share with any hit is near 2.9%.
PLC-gamma1 inh = blocks human PLC-gamma1 enzyme activity | P19174 | purified PLC-gamma1, fluorogenic substrate, fluorescence | inhibition, % at 12.2 µM | 0.84% of 370,000 active | AID 720700; in the data active = inhibition above about 9.5%
proKLK7 act = proKLK7 (human) activation, primary screen | purified proKLK7, EDANS-DABCYL substrate fluorescence; 100% is mature enzyme control, 0% vehicle | activation, % at 7 µM | AID 652039 | P49862 | 0.9% of 370,000 active;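 active = activation above the mean of all tested compounds plus 3 SD, computed per campaign excluding outliers beyond control limits, cut at about 13% in these data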
ADAM10 inh = inhibitors of human ADAM10. recombinant ADAM10, EDANS/DABCYL FRET peptide cleavage, 3 h. inhibition, % at 7 µM. 0.62% of 370,000 active;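 active = inhibition above a per-campaign cutoff equal to the mean of compounds falling between control-based bounds plus 3 SD, cut at about 20% in these data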
ADAM17 inh = ADAM17 inhibition, QFRET primary screen; AID 720648; 0.83% of 370,000 active; P78536; recombinant ADAM17, EDANS/DABCYL FRET peptide cleavage; inhibition, % at 6.95 µM;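 active = inhibition above the mean of compounds lying between control limits plus 3 SD, set per campaign, cut at about 8.5% in these data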
PLCb3 inh = PLC-beta3 (human) inhibition, primary screen; Q01970; Purified PLC-beta3, fluorogenic substrate, fluorescence; inhibition, % at 12.2 µM; 0.18% of 370,000 active; in the data active = inhibition above about 11%
ADAM10 confirm = confirmation of inhibitors of human ADAM10. 1% of 2,100 active. AID 743208. shares compounds with ADAM10 inh. inhibition, % at 6.95 µM. ADAM10 QFRET peptide cleavage, EDANS fluorescence;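 active = inhibition above about 20% chosen separately for each screening run, limit read from the data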
ADAM17 ctr = ADAM17 inhibition, counter-screen for ADAM10 exosite hits; AID 743214; shares compounds with ADAM10 inh; ADAM17 QFRET peptide cleavage, EDANS fluorescence; 0.5% of 2,100 active; inhibition, % at 6.95 µM;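 active = mean triplicate inhibition above the solvent-only control wells' mean plus 3 SD, cut at about 12% in these data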
Numbers stand for hits; 0 = inactive; - = no result shown.

SMILES	PLC-gamma1 inh	proKLK7 act	ADAM10 inh	ADAM17 inh	PLCb3 inh	ADAM10 confirm	ADAM17 ctr
COc1ccccc1-c1nnc(SC(C(=O)c2c[nH]c3ccccc23)c2ccccc2)n1C (stereo not drawn)	0	0	23	0	0	0	0
O=C(NNC(=S)Nc1ccc(Cl)cc1Cl)c1ccncc1	0	0	21	0	0	0	0
Cc1ccc(C(=O)NNC(=O)c2ccccc2O)cc1S(=O)(=O)N1CCCCC1	0	0	0	0	0	-	-
Cc1cccc(NC(=S)NNC(=O)Cc2ccccc2)c1	0	0	0	0	0	-	-
Brc1ccc(OCc2nc(-c3ccccn3)n[nH]2)cc1	0	0	0	0	0	-	-
C=CCC[C@@H](Cc1ccc(F)cc1)C(=O)OC[C@H](Cc1c[nH]c2ccccc12)NC(=O)[C@H](CC=C)CC(=O)NCCO	0	0	22	0	0	0	0
C[C@H]1[C@@H](OC(=O)Nc2ccccc2F)CC[C@@]23CCCN2C(=O)CCC[C@@H]13	0	-	0	0	0	-	-
O=C(NCCCN1CCOCC1)c1cc(-c2ccc(F)cc2)nc2ccccc12	0	0	0	0	0	-	-
Cc1cccc([C@@H]2[C@@H]3C(=O)N(Cc4ccccc4)C(=O)[C@@H]3[C@]3(Cc4ccccc4)C(=O)N(c4ccccc4)C(=O)N23)c1	0	0	22	0	0	0	0
O=C(c1ccc([N+](=O)[O-])cc1)N1CCN(C(=O)C2CCCCC2)CC1	0	0	0	0	0	-	-
CN(C(=O)c1ccc(NC(=O)Cc2ccc(NC(=O)C3CCCN(S(=O)(=O)c4cccc([N+](=O)[O-])c4)C3)cc2)cc1)C1CCCC1 (stereo not drawn)	0	0	23	0	0	0	0
C=CCC[C@H](Cc1ccc(F)cc1)C(=O)OC[C@H](Cc1c[nH]c2ccccc12)NC(=O)[C@H](CC=C)CC(=O)N[C@H](CO)Cc1ccccc1	0	0	21	0	0	0	0
CCCCNC(=O)C[C@@H]1C[C@@]2(C(=O)OCC)CCCC=C2N(Cc2ccc(Cl)cc2Cl)C1=O	0	0	0	0	0	-	-
C=CCC[C@H](Cc1ccc(F)cc1)C(=O)OC[C@@H](Cc1c[nH]c2ccccc12)NC(=O)[C@H](CC=C)CC(=O)NCCO	0	0	21	0	0	0	0
CCCNC(=O)C(Cc1cccc(OC)c1)NC(=O)c1ccc(C(C)(C)C)cc1 (stereo not drawn)	0	0	82.6	0	0	0	0
CCN(CC)C(=O)C1=C(C)N(CCCN2CCCC2=O)C(=O)C(CC(=O)NC2CCCC2)C1 (stereo not drawn)	0	0	0	0	0	-	-
C#CCOCCOCCOCCNc1nc(N2CCN(C(=O)CCCCCCCCCCNC(=O)[C@@H](CCSC)n3cc(CCO)nn3)CC2)nc(N2CCN(C(=O)CCCCCCCCCCNC(=O)[C@@H]([C@H](C)O)n3cc(C)nn3)CC2)n1	0	0	20	0	0	0	0
C=CCOC(=O)N[C@H](c1ccccc1)[C@H](C)/C=C/CC(=O)OC	0	0	0	0	0	-	-
Cc1cccc(CCNC(=O)Cn2ncc3c2-c2cc(C)ccc2OC3)c1	0	0	0	0	0	-	-
CC(Oc1ccccc1Cl)C(=O)Nc1ccc(S(=O)(=O)Nc2nccs2)cc1 (stereo not drawn)	0	0	51	0	0	0	0
COc1ccc(NC(=O)CC2C(=O)N(CCc3ccccc3)C(=S)N2Cc2cccnc2)cc1 (stereo not drawn)	0	0	22	0	0	0	0
COc1ccc(CNC(=O)[C@@H](Cc2ccccc2)NC(=O)[C@H]2O[C@@H](n3cnc4c(=O)[nH]c(N)nc43)[C@H](O)[C@@H]2O)cc1	0	0	0	0	0	-	-
COc1cccc(NC(=O)CN2C(=O)CSc3ccc(S(=O)(=O)N4CCC(C)CC4)cc32)c1	0	0	21	0	0	0	0
C[C@H](CO)N1C[C@H](C)[C@@H](CN(C)S(=O)(=O)c2ccc(F)cc2)Oc2c(NC(=O)Cc3ccccc3)cccc2C1=O	0	0	0	0	0	-	-
COc1ccc(/C=N/Nc2cc(N3CCCC3)nc(N3CCCC3)n2)cc1	0	0	65	0	0	0	0
Cn1cccc1C(=O)N1CCN(S(=O)(=O)c2ccc([N+](=O)[O-])cc2)CC1	0	0	0	0	0	-	-
Cc1ccc(C(=O)NCCSC2CCCCC2)cc1S(=O)(=O)Nc1ccccc1	0	0	24	0	0	0	0
